# Over roughly 68,000 sequences, “fluorescence intensity (a.u.)” has its median near 9,100; the highest 2% begin near 16,000. The full list was thinned out, with the highest values kept by preference.
# Target: OsWRKY34 (Oryza sativa, UniProt Q0JBA9 1-250)
# Test: protein-binding microarray (RPBM); PBS, 2% BSA, 51.3 ng/ul salmon testes DNA, 50 uM zinc acetate, 200 nM TF, 25 C, 1 h; high values mean tight binding
# Details: protein: recombinant; tags: N-terminal polyhistidine and DsRed monomer fusion (pET32a); label: CyDye5-dUTP incorporated in the synthesized complementary strand; 3' TTTTT single-stranded linker to array surface; dsDNA, one strand shown
# Method in brief: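 Binding signal is reported as fluorescence intensity per feature (arbitrary units) from an Axon 4000B scanner. Incubation used 200 nM of each Ni–NTA-purified, N-terminally polyhistidine- and DsRed-fused transcription factor from E. coli BL21-CodonPlus on a double-stranded custom Agilent array for 1 h at 25 °C, with 50 µM zinc acetate in the buffer, followed by washing.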
# Sequence of OsWRKY34 (Q0JBA9 entry or part of it): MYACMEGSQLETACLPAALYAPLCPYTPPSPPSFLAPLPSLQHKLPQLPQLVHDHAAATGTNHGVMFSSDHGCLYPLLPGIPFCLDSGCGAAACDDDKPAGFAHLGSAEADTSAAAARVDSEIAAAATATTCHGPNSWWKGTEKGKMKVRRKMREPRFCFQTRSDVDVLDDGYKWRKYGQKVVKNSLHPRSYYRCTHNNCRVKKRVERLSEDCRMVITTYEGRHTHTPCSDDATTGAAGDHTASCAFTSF
row,Sequence,binding signal
1,TGTAAGTCATTCCACCATTTCCCACATTCATATTGATGCCCGGAGTCACCTAGTGCAG,8890 fluorescence intensity (a.u.)
2,GAGGTGGTGGAGCGAGGTGGAAGAGGGCGCGGGTGGCGGGCGGAGTCACCTAGTGCAG,9480 fluorescence intensity (a.u.)
3,TTTGTCACGCGAATACTGTATTGTAGGGTGGGGTTCACTGCGGAGTCACCTAGTGCAG,12100 fluorescence intensity (a.u.)
4,CCTTCTTTCCCTTTTCCCATCTGGCAAGATTTTTCTTATTCGGAGTCACCTAGTGCAG,9610 fluorescence intensity (a.u.)
5,CAATGTATTCAGGTACGCCGATTATTTGGTTGGTAGTAGTCGGAGTCACCTAGTGCAG,11500 fluorescence intensity (a.u.)
6,CCCGCGTCTCGGCCCTCTCCGTCCTCGTTGCTTCCGACGCCGGAGTCACCTAGTGCAG,8780 fluorescence intensity (a.u.)
7,CTTCTCCCATGCGCCGCCGCAATCTCATCTCTCTGTTTTTCGGAGTCACCTAGTGCAG,9220 fluorescence intensity (a.u.)
8,ACTCTTATTGTTCAAATGAAAATGCTAGGGGTATAACTGCCGGAGTCACCTAGTGCAG,8340 fluorescence intensity (a.u.)
9,CTTCCCTAAATGTTTGACACCGTTGACTTTTTAAAATATACGGAGTCACCTAGTGCAG,10500 fluorescence intensity (a.u.)
10,ACTTGCCTTGTTTCTTGTTCTTGTTCATTTCGACCGTTGTCGGAGTCACCTAGTGCAG,17100 fluorescence intensity (a.u.)
11,CGTCCGTCTCCATCTGACACCTCCCAGTGCTTGCGCCCATCGGAGTCACCTAGTGCAG,8030 fluorescence intensity (a.u.)
12,ATTTTGACTTTTTGGTTGCGCTATTTGATTACTCGTCTTACGGAGTCACCTAGTGCAG,19400 fluorescence intensity (a.u.)
13,AAATACAACTTTGACTTTTTGTTTCTTTAAAAATATTTATCGGAGTCACCTAGTGCAG,9920 fluorescence intensity (a.u.)
14,CTCGTCGTCTCCTCCGCTCCTTGCGCCATCTCGCGGCTGACGGAGTCACCTAGTGCAG,11500 fluorescence intensity (a.u.)
15,GCTCCCTGCTGCCATATCCTATCATCTCCTCTCTTCCTCTCGGAGTCACCTAGTGCAG,8540 fluorescence intensity (a.u.)
16,TGACGCCGTTGACTTTTTCTCACATGTTTGACTATTCGTCCGGAGTCACCTAGTGCAG,49100 fluorescence intensity (a.u.)
17,AATCTCGTTCCTTGCTGTTGTGACTAGTATCGTTGCCTACCGGAGTCACCTAGTGCAG,10500 fluorescence intensity (a.u.)
18,ATAAGACGAACGGTCAAATATGTGCTAAAAAGTCAACGGTCGGAGTCACCTAGTGCAG,16400 fluorescence intensity (a.u.)
19,TATTTTTGACTTTGGTCAAAGTCAAACTGTTTTAAGTTTGCGGAGTCACCTAGTGCAG,17900 fluorescence intensity (a.u.)
20,CAGTGTATATTTCAGTGTATATTTGGTAGATTTGGTAGTACGGAGTCACCTAGTGCAG,8310 fluorescence intensity (a.u.)
21,GTTTCATCTTCTTGTGGGCTTTTCTGGTGAACTCAATTCACGGAGTCACCTAGTGCAG,8250 fluorescence intensity (a.u.)
22,GCCCTCGTCGTCGTCCGACCACCCGATCCCGACGAGAACCCGGAGTCACCTAGTGCAG,8690 fluorescence intensity (a.u.)

row,Sequence,binding signal
1,TTCCAACTACCTAGCTCAGCTTAGTCTCTGGTTGACCATTCGGAGTCACCTAGTGCAG,8450 fluorescence intensity (a.u.)
2,CTTCGTTTTTTAATAGATGACGCCGTTGACTTTTTCTCACCGGAGTCACCTAGTGCAG,22000 fluorescence intensity (a.u.)
3,CGGTTGCTCCTTTGCCTAATCACTCAATTCCAGTAACTTTCGGAGTCACCTAGTGCAG,8760 fluorescence intensity (a.u.)
4,TTAGTTTTGTTAGATCGTCGATTTTGATTAGTGCGTTTGACGGAGTCACCTAGTGCAG,9190 fluorescence intensity (a.u.)
5,ATGACGCCGTTGACTTTTTGTCCAACGACCATTCATTTTACGGAGTCACCTAGTGCAG,31300 fluorescence intensity (a.u.)
6,GATTATTTGCTTTACGGTTTTTTAAAAAAATTTCTTCATACGGAGTCACCTAGTGCAG,9590 fluorescence intensity (a.u.)
7,ATGGATCATGGATGGCTCCCGTTGTCATTGTCGCGTCGTCCGGAGTCACCTAGTGCAG,9810 fluorescence intensity (a.u.)
8,TTCTACTTCTACACCTCGCAATGAAAAAAACAAATTTGACCGGAGTCACCTAGTGCAG,8060 fluorescence intensity (a.u.)
9,CTCTCTTTCTTCTTTGTGTCTTTGTTTCTTTTCTTTTTTCCGGAGTCACCTAGTGCAG,14700 fluorescence intensity (a.u.)
10,ATATCTCACTTTGACTGCTTGTTGTTATCGTTCTTTTATACGGAGTCACCTAGTGCAG,12000 fluorescence intensity (a.u.)
11,CTTTGCGTCTCCTCCCCTTTCTAATCCACTTTTTATTTTTCGGAGTCACCTAGTGCAG,9730 fluorescence intensity (a.u.)
12,CTTTGTTGTTTTCTTCTGTTAGTGTCTGTATTATTCATTACGGAGTCACCTAGTGCAG,9880 fluorescence intensity (a.u.)
13,GGTTTCGGTTAACTTTTGTGCACACTCGCCAGTGAGAGTTCGGAGTCACCTAGTGCAG,12300 fluorescence intensity (a.u.)
14,TCAGTAGCATTTCCGGGTCCCATCTATATGGACTAATTTTCGGAGTCACCTAGTGCAG,9100 fluorescence intensity (a.u.)
15,ATGATTTTTGGGTCATTTGGTTTGTTTTTGACTTTTGCAACGGAGTCACCTAGTGCAG,12100 fluorescence intensity (a.u.)
16,GATCCTCTGTTTTATCTACGCGTTCCTATCAAATTCCTTTCGGAGTCACCTAGTGCAG,16800 fluorescence intensity (a.u.)
17,TGTGATAGGCTTCAATGTTTAATCTCACCATCGATTGTTACGGAGTCACCTAGTGCAG,9500 fluorescence intensity (a.u.)
18,TTCTTTGTTGGATTGATGATCGCTTTTGTGTGGGAGAGGTCGGAGTCACCTAGTGCAG,9380 fluorescence intensity (a.u.)
19,TCTTTTTTCCATCCATCTTTTTTTCGCCGTTCTTTCCGGTCGGAGTCACCTAGTGCAG,8220 fluorescence intensity (a.u.)
20,CGATCAACGTTTGACTATTTGTTTTATTCAAAATTTTTGTCGGAGTCACCTAGTGCAG,9460 fluorescence intensity (a.u.)
21,CCTGCCCGGTGTGCTGTGACTTGCCGTTATCGTCACCGTTCGGAGTCACCTAGTGCAG,10200 fluorescence intensity (a.u.)
22,GATTCTAAACATCCACTCACACCTCATTTTTTTCATTAGCCGGAGTCACCTAGTGCAG,9350 fluorescence intensity (a.u.)

# Source: article PMC7819943, “Rice protein-binding microarrays: a tool to detect cis-acting elements near promoter regions in rice”
